According to PubChem BioAssay (NCATS):
Results filed as inconclusive are left out. Active and inactive are the calls of the source. Unless noted, calls come from the whole dose curve; as a rule, active = well fitted curve in the direction sought with a large enough effect; inconclusive = small, poorly fitted or top-dose-only effect, or another doubt; inactive = no such curve, though single readings can be large; an effect the other way counts as inactive or inconclusive.

Experiments:
[1] = target: 3',5'-cyclic-AMP phosphodiesterase 4B (Homo sapiens) (UniProt Q07343); experiment: qHTS Assay for Inhibitors of PDE-IV (AID 607; active = well fitted activation curve with a large enough effect in the main read-out, with a control signal flat, not every such curve was filed as active)
Chain of 3',5'-cyclic-AMP phosphodiesterase 4B (Homo sapiens) (Q07343 whole entry, looked up): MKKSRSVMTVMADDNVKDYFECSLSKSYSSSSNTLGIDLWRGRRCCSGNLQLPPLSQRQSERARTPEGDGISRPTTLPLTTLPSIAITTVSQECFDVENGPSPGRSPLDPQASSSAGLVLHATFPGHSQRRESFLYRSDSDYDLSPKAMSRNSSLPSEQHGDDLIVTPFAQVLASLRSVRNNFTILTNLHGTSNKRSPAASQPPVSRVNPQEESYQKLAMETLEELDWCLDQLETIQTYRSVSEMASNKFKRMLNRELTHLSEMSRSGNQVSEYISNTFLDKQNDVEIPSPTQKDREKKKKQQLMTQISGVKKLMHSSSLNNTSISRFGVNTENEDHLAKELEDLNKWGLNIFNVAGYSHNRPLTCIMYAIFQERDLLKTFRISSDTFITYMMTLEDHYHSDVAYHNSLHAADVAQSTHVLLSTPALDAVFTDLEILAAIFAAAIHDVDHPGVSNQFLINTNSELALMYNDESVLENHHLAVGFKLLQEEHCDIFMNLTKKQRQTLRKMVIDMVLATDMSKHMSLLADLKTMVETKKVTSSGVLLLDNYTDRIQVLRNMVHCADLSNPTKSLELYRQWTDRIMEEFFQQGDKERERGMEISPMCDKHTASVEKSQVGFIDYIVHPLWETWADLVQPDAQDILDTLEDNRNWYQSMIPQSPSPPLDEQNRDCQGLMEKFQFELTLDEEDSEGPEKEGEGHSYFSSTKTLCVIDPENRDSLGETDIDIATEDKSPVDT
How it was run: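 Live HEK293 cells with a modified cyclic nucleotide-gated (CNG) channel report intracellular cAMP via membrane-potential dye fluorescence (ex 535/em 590 nm). Endogenous PDE-IV was targeted. Compounds were tested at up to 22.9 uM final; RO 20-1724 100 uM served as control.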

[2] = Confirmation and Secondary Assay for Modulators of Hemoglobin Beta Chain Splicing at IVS2 654 locus (AID 910);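 note: HeLa cells stably carrying EGFP split by mutant beta-globin IVS2-654 intron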;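 note: potency is the fitted concentration of half-maximal effect; potency of activators that raise GFP signal by restoring correct splicing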
How it was run: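 HeLa cells stably expressing EGFP interrupted by β-globin IVS2-654 intron, seeded overnight in Opti-MEM/2% FCS, then treated 2 days at 37 °C. Restored splicing read as total peak GFP intensity per well by laser scanning cytometry (488 nm excitation, 500–520 nm emission); 500 nM antisense PNA as control.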

[3] = Confirmation and Secondary Assay for Modulators of Hemoglobin Beta Chain Splicing at IVS2 705 locus (AID 930);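 note: GFP fluorescence per well restored by corrected splicing of the IVS2-705 intron in EGFP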; note: potency is the fitted concentration of half-maximal effect;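 for activation: HeLa cells stably expressing the EGFP-705 splicing reporter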
How it was run: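 Assay measures total GFP intensity per well in HeLa EGFP-705 cells after 2 days with compound; mis-splicing normally truncates EGFP, so fluorescence indicates corrected splicing.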

7G8 = experiment: qHTS profiling for inhibitors of Plasmodium falciparum proliferation (AID 504749); note: nearly all actives have a fitted effect of over 60% in size; note: potency is the fitted concentration of half-maximal effect; conditions: P. falciparum in erythrocytes, SYBR Green DNA, 72 h; series mostly up to 28.7 µM
How it was run: (§1)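 SYBR Green fluorescence (ex 485 nm, em 535 nm) reports parasite DNA after 72 h compound exposure of infected red cells at 0.3% parasitemia, 2.5% hematocrit; signal normalized to 0.29 uM artemisinin and vehicle wells.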

CP194 = experiment: as above; conditions: P. falciparum in erythrocytes, SYBR Green DNA, 72 h; series mostly up to 28.7 µM
How it was run: as §1

CP201 = experiment: as above; conditions: P. falciparum in erythrocytes, SYBR Green DNA, 72 h; series mostly up to 28.7 µM
How it was run: as §1

CP211 = experiment: as above; conditions: P. falciparum in erythrocytes, SYBR Green DNA, 72 h; series mostly up to 28.7 µM
How it was run: as §1

CP325 = experiment: as above; conditions: P. falciparum in erythrocytes, SYBR Green DNA, 72 h; series mostly up to 28.7 µM
How it was run: as §1

CP252 = experiment: as above; conditions: P. falciparum in erythrocytes, SYBR Green DNA, 72 h; series mostly up to 28.7 µM
How it was run: as §1

CP268 = experiment: as above; conditions: P. falciparum in erythrocytes, SYBR Green DNA, 72 h; series mostly up to 28.7 µM
How it was run: as §1

CP297 = experiment: as above; conditions: P. falciparum in erythrocytes, SYBR Green DNA, 72 h; series mostly up to 28.7 µM
How it was run: as §1

DIV14 = experiment: as above; conditions: P. falciparum in erythrocytes, SYBR Green DNA, 72 h; series mostly up to 28.7 µM
How it was run: as §1

DIV17 = experiment: as above; conditions: P. falciparum in erythrocytes, SYBR Green DNA, 72 h; series mostly up to 28.7 µM
How it was run: as §1

DIV30 = experiment: as above; conditions: P. falciparum in erythrocytes, SYBR Green DNA, 72 h; series mostly up to 28.7 µM
How it was run: as §1

PC26 = experiment: as above; conditions: P. falciparum in erythrocytes, SYBR Green DNA, 72 h; series mostly up to 28.7 µM
How it was run: as §1

3D7 = experiment: as above; conditions: P. falciparum in erythrocytes, SYBR Green DNA, 72 h; series mostly up to 28.7 µM
How it was run: as §1

CP185 = experiment: as above; conditions: P. falciparum in erythrocytes, SYBR Green DNA, 72 h; series mostly up to 28.7 µM
How it was run: as §1

CP215 = experiment: as above; conditions: P. falciparum in erythrocytes, SYBR Green DNA, 72 h; series mostly up to 28.7 µM
How it was run: as §1

CP250 = experiment: as above; conditions: P. falciparum in erythrocytes, SYBR Green DNA, 72 h; series mostly up to 28.7 µM
How it was run: as §1

[4] = target: Glucocorticoid receptor (Homo sapiens) (UniProt P04150); experiment: GR-GFP Redistribution (AID 450;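 active = compounds whose dose series gives a full or clear partial fitted curve of increased nuclear translocation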; note: potency is the fitted concentration of half-maximal effect); conditions: U2OS GR-GFP nuclear translocation, laser cytometry, 2 h
Chain of Glucocorticoid receptor (Homo sapiens) (P04150 whole entry, looked up): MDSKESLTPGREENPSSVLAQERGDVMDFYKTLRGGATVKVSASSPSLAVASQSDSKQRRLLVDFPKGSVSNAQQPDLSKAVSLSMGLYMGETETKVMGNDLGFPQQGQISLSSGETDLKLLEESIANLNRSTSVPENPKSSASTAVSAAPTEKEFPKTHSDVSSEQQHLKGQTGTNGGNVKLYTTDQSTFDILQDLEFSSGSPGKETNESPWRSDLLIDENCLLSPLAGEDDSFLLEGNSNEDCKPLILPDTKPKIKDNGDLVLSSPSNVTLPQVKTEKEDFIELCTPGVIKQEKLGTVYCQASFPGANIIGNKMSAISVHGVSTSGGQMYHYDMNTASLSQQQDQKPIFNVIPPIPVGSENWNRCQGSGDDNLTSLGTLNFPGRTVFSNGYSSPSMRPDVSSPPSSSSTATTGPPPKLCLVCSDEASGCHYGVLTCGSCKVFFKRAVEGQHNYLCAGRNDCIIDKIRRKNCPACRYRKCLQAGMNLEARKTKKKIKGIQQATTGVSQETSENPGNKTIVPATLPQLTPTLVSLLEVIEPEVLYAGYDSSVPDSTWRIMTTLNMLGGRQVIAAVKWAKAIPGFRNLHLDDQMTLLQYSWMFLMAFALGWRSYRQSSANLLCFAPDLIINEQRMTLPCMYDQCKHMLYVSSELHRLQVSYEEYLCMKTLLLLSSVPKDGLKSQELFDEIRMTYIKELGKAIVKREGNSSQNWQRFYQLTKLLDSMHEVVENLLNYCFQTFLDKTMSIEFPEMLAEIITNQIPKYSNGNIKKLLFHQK

Measured: Potency

COc1c2ccoc2cc2oc(=O)ccc12
inactive: [1] | [2] | [3]

O=NCc1ccc([N+](=O)[O-])o1
active: 7G8 8.91 µM
inactive: CP194 | CP201 | CP211 | CP325

CN1CC[C@H](CN2c3ccccc3Sc3ccccc32)C1
inactive: [1]
active: 7G8 1.41 µM | CP252 11.2 µM | CP268 15.1 µM | CP297 6.75 µM | CP325 15.1 µM | DIV14 4.26 µM | DIV17 5.36 µM | DIV30 13.5 µM | PC26 13.5 µM

CCN1/C(=C/C=C/C=C/c2sc3ccccc3[n+]2CC)Sc2ccccc21
active: 3D7 2 µM | 7G8 0.891 µM | CP185 3.98 µM | CP194 6.75 µM | CP201 12 µM | CP211 6.01 µM | CP215 6.75 µM | CP250 3.98 µM | CP252 3.98 µM | CP268 12 µM | CP297 12 µM | DIV14 8.49 µM | DIV17 9.53 µM | DIV30 12 µM

S=C1NC=NC2N=CNC12 (stereo not drawn)
inactive: 3D7 | CP185 | CP250 | CP252
active: [2] 3.16 µM | [3] 3.16 µM

CN(C)CCCCCCN(C)C
not listed: [1] | [2] | [3] | [4]
inactive: all other assays above

COc1ccc2[nH]cc(CCNc3ncncc3-c3ccccc3C(F)(F)F)c2c1
inactive: [4] > 46 µM | [1]

CNc1ncncc1-c1ccccc1CN(C)C
inactive: [4] > 46 µM | [1]

C1OCOCO1
not listed: [1] | [2] | [3] | CP194 | [4]
inactive: all other assays above

c1ccc(Nc2nc(-c3ccoc3)nc3ccccc23)cc1
inactive: [4] > 46 µM

Cc1ccccc1-c1ccc2ncnc(NCCN3CCOCC3)c2c1
inactive: [4] > 46 µM

O=c1cnc2cnc(N3CCOCC3)nc2n1Cc1cccs1
inactive: [4] > 9.22 µM

C/C=C\c1ccc(OC)cc1
not listed: [1] | [4]
inactive: all other assays above

CC(C)(CO)C(O)C(=O)NCCCC(=O)O (stereo not drawn)
active: CP215 12 µM

NC1=NC(S)C2N=CN=C2N1 (stereo not drawn)
active: [2] 2 µM | [3] 5.01 µM
not listed: [1] | 7G8 | CP252 | [4]
inactive: all other assays above

CN(C)C(=O)c1ccc(-c2ccc3ncnc(Nc4ccc(F)cc4)c3c2)cc1
inactive: [4] > 46 µM | [1]
